Calls of active or inactive are those of the source. Entries that show only a call come without a potency. Unless noted, calls follow the shape of the full dose curve.

The first test concerns the target Estrogen receptor (Homo sapiens) (UniProt P03372). Put plainly: qHTS assay to identify small molecule antagonists of the estrogen receptor alpha (ER-alpha) signaling pathway (AID 743069; active = well fitted curve in the direction sought with a large enough effect in the signal ratio in the repeat runs, not every such curve was filed as active; inconclusive = weak or mixed curves, or effect the other way; inactive = no such curve, though single readings can be large or run the other way; the % refers to the signal ratio; also: potency is read from the fitted curve at half-maximal effect). Conditions: HEK293 ER-alpha-UAS-bla, beta-lactamase ratio, antagonist mode; series mostly up to 69.4 µM. An outline of the steps: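 HEK293 cells stably carrying an ER-alpha-UAS-bla beta-lactamase reporter were pre-cultured overnight in 2% charcoal-stripped FBS medium. Test compounds in DMSO were added together with 17beta-estradiol for 18 hr at 37C. Read-out was fluorescence after 2 hr with LiveBLAzer B/G FRET substrate at room temperature.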
A general note: Quantitative high-throughput screening tests each substance at several concentrations.
For `COc1cccc2c1cc([N+](=O)[O-])c1c(C(=O)O)cc3c(c12)OCO3`, the Potency is 21.9 µM [inconclusive] (active).

On to `CCOC(=O)CP(=O)(OCC)OCC`, for which the Potency entry was “inactive”.

Regarding `NC(=O)c1cc([N+](=O)[O-])cc([N+](=O)[O-])c1`, the Potency result is “inactive”.

Turning to `CC(=O)Nc1cc([As](=O)(O)O)ccc1O`, the Potency result is “inactive”.

Take `O=C1OC(=O)C2C1C1(Cl)C(Cl)=C(Cl)C2(Cl)C1(Cl)Cl` (configuration not stated): the Potency entry was “inactive”.

In the case of `CCCCOP(=O)(O)OCCCC`, the Potency entry was “inactive”.

With `CC1(C)CON(Cc2ccccc2Cl)C1=O`, the Potency entry was “inactive”.

`CC1(C)C(=O)NC(=O)NC1=O`: the Potency entry is “inactive”.

On to `COC(=O)c1ccccc1S(=O)(=O)NC(=O)N(C)c1nc(C)nc(OC)n1`, for which the Potency result was “inactive”.

Turning to `Nc1c(Br)cc([N+](=O)[O-])cc1[N+](=O)[O-]`, the Potency result was “inactive”.

Tested on in a further test: not listed separately
Put plainly: qHTS assay to identify small molecule antagonists of the estrogen receptor alpha (ER-alpha) signaling pathway - cell viability counter screen (AID 743074). Also: nearly all actives have a fitted effect of over 45% in size. Conditions: ERalpha-bla HEK293 viability, CellTiter-Glo luminescence, 18 h; series mostly up to 69.4 µM.
Consider `O=C(Cc1ccccc1)OCc1ccccc1`, for which the call was inactive.

As to `ClC(Cl)Br`, the outcome was inactive.

Take `CC1CCCCC1NC(=O)Nc1ccccc1` (configuration not stated): the outcome was inactive.

On to `O=[N+]([O-])c1ccc2c3c(cccc13)CC2`, for which the outcome was inactive.

`CCSC(=O)N(CC)C1CCCCC1`: the compound was classed as inactive.

As to `c1coc(-c2nc3ccccc3[nH]2)c1`, the outcome was inactive.

In the case of `O=C1c2ccccc2C(=O)c2ccccc21`, the result was inactive.

As for `CCCCOC(=O)[C@@H](C)Oc1ccc(Oc2ccc(C#N)cc2F)cc1`, the compound was called inactive.

As to `O=C(O)C(Br)CBr` (configuration not stated), the compound was called inactive.

For `O=C(Nc1ccccc1)c1ccccc1I`, the call was inactive.

As for `Cc1coc2c1CCC(C)C2` (configuration not stated), the compound was called inactive.

`CC1=C(C(=O)Nc2ccccc2)S(=O)(=O)CCO1`: the result was inactive.

On to `CNC(=O)Oc1ccc(N(C)C)c(C)c1`, for which the call was inactive.

In the case of `CCOP(=S)(OCC)Oc1ncn(-c2ccccc2)n1`, the outcome was inactive.

Consider `CC(C)COP(=O)(OCC(C)C)OCC(C)C`, for which the compound was classed as inactive.

Regarding `CCOC(=O)N(C)C(=O)CSP(=S)(OCC)OCC`, the compound was classed as inactive.

Turning to `CCOC(=O)CP(=O)(OCC)OCC`, the call was inactive.

With `NC(=O)c1cc([N+](=O)[O-])cc([N+](=O)[O-])c1`, the outcome was inactive.

For `CCCCOP(=O)(O)OCCCC`, the compound was called inactive.

`Oc1c(Cl)cccc1Cl`: the outcome was inactive.

For the compound `CC1(C)CON(Cc2ccccc2Cl)C1=O`, the call was inactive.

For the compound `COC(=O)c1ccccc1S(=O)(=O)NC(=O)N(C)c1nc(C)nc(OC)n1`, the compound was called inactive.

With `Nc1c(Br)cc([N+](=O)[O-])cc1[N+](=O)[O-]`, the result was inactive.

For the compound `Fc1ccc(C2(Cn3cncn3)OC2c2ccccc2Cl)cc1` (configuration not stated), the call was inactive.

For the next test, the target named is Estrogen receptor (Homo sapiens) (UniProt P03372). Put plainly: qHTS assay to identify small molecule agonists of the estrogen receptor alpha (ER-alpha) signaling pathway (AID 743075). Also: potency is read from the fitted curve at half-maximal effect. Conditions: HEK293 ER-alpha-UAS-bla, beta-lactamase FRET ratio, 18 h; series mostly up to 70.1 µM.
Chain of Estrogen receptor (Homo sapiens) (P03372 whole entry, looked up): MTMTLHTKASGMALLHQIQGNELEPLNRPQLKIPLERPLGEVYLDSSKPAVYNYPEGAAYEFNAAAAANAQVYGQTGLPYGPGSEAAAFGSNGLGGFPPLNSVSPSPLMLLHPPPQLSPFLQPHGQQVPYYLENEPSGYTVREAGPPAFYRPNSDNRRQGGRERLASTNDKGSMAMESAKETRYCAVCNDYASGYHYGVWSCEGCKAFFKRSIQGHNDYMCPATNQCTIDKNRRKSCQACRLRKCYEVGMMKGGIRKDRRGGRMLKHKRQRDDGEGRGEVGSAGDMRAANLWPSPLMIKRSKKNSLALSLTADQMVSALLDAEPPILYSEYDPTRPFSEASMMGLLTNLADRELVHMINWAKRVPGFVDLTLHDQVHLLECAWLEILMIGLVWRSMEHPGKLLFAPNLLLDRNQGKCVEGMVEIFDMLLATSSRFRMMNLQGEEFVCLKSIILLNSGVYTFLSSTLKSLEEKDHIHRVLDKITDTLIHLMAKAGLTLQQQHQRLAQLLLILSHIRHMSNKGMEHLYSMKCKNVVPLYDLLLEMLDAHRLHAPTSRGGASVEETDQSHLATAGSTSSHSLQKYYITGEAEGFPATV
As to `O=C(Cc1ccccc1)OCc1ccccc1`, the Potency entry was “inactive”.

With `ClC(Cl)Br`, the Potency result was “inactive”.

In the case of `Nc1cc(Cl)ccc1O`, the Potency result is “inactive”.

Turning to `CC1CCCCC1NC(=O)Nc1ccccc1` (configuration not stated), the Potency result was “inactive”.

For the compound `CNC(=O)Oc1ccccc1C1OCCO1`, the Potency entry is “inactive”.

On to `O=S(=O)(O)C(F)(F)C(F)(F)C(F)(F)C(F)(F)C(F)(F)C(F)(F)F`, for which the Potency entry was “inactive”.

As for `CSc1ccc(C(=O)C(C)(C)N2CCOCC2)cc1`, the Potency is 61.6 µM [inconclusive] (active).

As for `O=[N+]([O-])c1ccc2c3c(cccc13)CC2`, the Potency result is “inactive”.

For `COP(=S)(OC)Oc1ccc(S(N)(=O)=O)cc1`, the Potency result was “inactive”.

In the case of `CCSC(=O)N(CC)C1CCCCC1`, the Potency result is “inactive”.

As to `O=C1c2ccccc2C(=O)c2ccccc21`, the Potency result was “inactive”.

In the case of `CCCCOC(=O)[C@@H](C)Oc1ccc(Oc2ccc(C#N)cc2F)cc1`, the Potency entry is “inactive”.

Take `O=C(O)C(Br)CBr` (configuration not stated): the Potency entry was “inactive”.

In the case of `O=C(Nc1ccccc1)c1ccccc1I`, the Potency entry was “inactive”.

Turning to `O=CNC(N1CCN(C(NC=O)C(Cl)(Cl)Cl)CC1)C(Cl)(Cl)Cl` (configuration not stated), the Potency entry was “inactive”.

For `Cc1coc2c1CCC(C)C2` (configuration not stated), the Potency entry is “inactive”.

Regarding `CC1=C(C(=O)Nc2ccccc2)S(=O)(=O)CCO1`, the Potency entry was “inactive”.

As for `CC(Cl)(Cl)[N+](=O)[O-]`, the Potency entry was “inactive”.

In the case of `CNC(=O)Oc1ccc(N(C)C)c(C)c1`, the Potency result was “inactive”.

As for `CCOP(=S)(OCC)Oc1ncn(-c2ccccc2)n1`, the Potency entry is “inactive”.

In the case of `COc1cccc2c1cc([N+](=O)[O-])c1c(C(=O)O)cc3c(c12)OCO3`, the Potency result is “inactive”.

Take `CCOC(=O)CP(=O)(OCC)OCC`: the Potency result is “inactive”.

As for `NC(=O)c1cc([N+](=O)[O-])cc([N+](=O)[O-])c1`, the Potency result is “inactive”.

Consider `CC(=O)Nc1cc([As](=O)(O)O)ccc1O`, for which the Potency entry is “inactive”.

As for `O=C1OC(=O)C2C1C1(Cl)C(Cl)=C(Cl)C2(Cl)C1(Cl)Cl` (configuration not stated), the Potency result was “inactive”.

With `Oc1c(Cl)cccc1Cl`, the Potency entry was “inactive”.

Turning to `CC1(C)CON(Cc2ccccc2Cl)C1=O`, the Potency entry was “inactive”.

As to `CC1(C)C(=O)NC(=O)NC1=O`, the Potency result was “inactive”.

Consider `COC(=O)c1ccccc1S(=O)(=O)NC(=O)N(C)c1nc(C)nc(OC)n1`, for which the Potency entry was “inactive”.

On to `Nc1c(Br)cc([N+](=O)[O-])cc1[N+](=O)[O-]`, for which the Potency entry is “inactive”.

`Fc1ccc(C2(Cn3cncn3)OC2c2ccccc2Cl)cc1` (configuration not stated): the Potency result was “inactive”.

A further test has the same target. Briefly: qHTS assay to identify small molecule agonists of the estrogen receptor alpha (ER-alpha) signaling pathway using the BG1 cell line (AID 743079; active = well fitted activation curve with a large enough effect in the repeat runs; inconclusive = weak or mixed curves, or effect the other way; inactive = no such curve, though single readings can be large or run the other way; also: nearly all actives have a fitted effect of over 20% in size; also: potency is read from the fitted curve at half-maximal effect). Conditions: BG1Luc4E2 cells, ERE-luciferase agonist, 22 h.
As for `CSc1ccc(C(=O)C(C)(C)N2CCOCC2)cc1`, the Potency was 3.44 µM (active).

For `c1coc(-c2nc3ccccc3[nH]2)c1`, the Potency is 30.6 µM (active).

With `CCOP(=S)(OCC)Oc1ncn(-c2ccccc2)n1`, the Potency was 54.5 µM (active).

On to `CCCCOP(=O)(O)OCCCC`, for which the Potency is 24.3 µM (active).

Still in this test, the particulars now being: BG1Luc4E2 cells, ERE-luciferase agonist, 22 h; at 70.3 µM (top of the series).
Consider `Nc1cc(Cl)ccc1O`, for which the activation was -2.11% (inactive).

`CNC(=O)Oc1ccccc1C1OCCO1`: the activation is -9.73% (inactive).

Consider `O=S(=O)(O)C(F)(F)C(F)(F)C(F)(F)C(F)(F)C(F)(F)C(F)(F)F`, for which the activation is -0.729% (inactive).

Consider `O=[N+]([O-])c1ccc2c3c(cccc13)CC2`, for which the activation is -4.67% (inactive).

As for `COP(=S)(OC)Oc1ccc(S(N)(=O)=O)cc1`, the activation was 10.7% (inactive).

As to `CCCCOC(=O)[C@@H](C)Oc1ccc(Oc2ccc(C#N)cc2F)cc1`, the activation is -4.38% (inactive).

As for `O=C(Nc1ccccc1)c1ccccc1I`, the activation was 0.753% (inactive).

Take `O=CNC(N1CCN(C(NC=O)C(Cl)(Cl)Cl)CC1)C(Cl)(Cl)Cl` (configuration not stated): the activation is -11.3% (inactive).

Take `CC(Cl)(Cl)[N+](=O)[O-]`: the activation is -5.99% (inactive).

As to `CC(=O)Nc1cc([As](=O)(O)O)ccc1O`, the activation is 10% (inactive).

For the compound `Oc1c(Cl)cccc1Cl`, the activation was 20.4% (inactive).

With `CC1(C)C(=O)NC(=O)NC1=O`, the activation is -7.44% (inactive).

As to `Fc1ccc(C2(Cn3cncn3)OC2c2ccccc2Cl)cc1` (configuration not stated), the activation is -28.4% (inactive).

The record behind these values is PubChem BioAssay (Tox21).
